This excerpt belongs to a sample that is enriched for hits.
Methyltransferases – Primary Screen for Target Class Profiling of Small Molecule Inhibitors of Methyltransferases | purified enzyme, MTase-Glo SAH luminescence; active compounds read low | actives 3.9% (n = 25,000) | calls only at 40 µM; call rule not given here
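Each enzyme was reacted with SAM and its substrate, with compounds tested once at 40 uM; SAH formed was read by MTase-Glo luminescence.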
Active calls of the source: *; i = inactive; + = active, no number. On the % scale 0 is the no-effect control and ±100 the full control effect.

SMILES	Methyltransferases
Cc1ccc(CNC(=O)Cn2nc3n(C)c(=O)c4ccc(C(=O)NC5CCCCC5)cc4n3c2=O)cc1	i
C=CCn1c(=O)c2ccc(C(=O)NC(C)C)cc2n2c(=O)n(CC(=O)Nc3ccc(C)cc3)nc12	i
COc1ccc(NC(=O)CCc2nnc3n(CCCOC(C)C)c(=O)c4ccccc4n23)cc1OC	i
COc1ccccc1CNC(=O)C(C)n1ccc2cc(S(=O)(=O)N3CCCCC3)ccc21 (stereo not drawn)	i
C=C(C(=O)OC)[C@]12O[C@@](C)(CC[C@@]3(O)/C(=C\C)C(=O)O[C@]3(C)C[C@@H]1OC(=O)C(CO)CN1CCCC1C(=O)O)CC2=O (stereo partly drawn)	i
CCCCNc1nc2c(-c3cccc(F)c3)nnn2c2ccccc12	i
C=C1C(=O)OC2/C=C(/C)C3=CC(=O)C(C)(CC(OC(=O)/C(C)=C/COC(C)=O)C12)O3 (stereo not drawn)	+
COc1ccccc1CNc1nc2c(S(=O)(=O)c3ccc(C)c(C)c3)nnn2c2ccccc12	i
CC(C)C1c2cccn2CCN1C(=O)Nc1cccc(F)c1 (stereo not drawn)	i
CCCn1c(=O)c2ccc(C(=O)NC(C)CC)cc2n2c(=O)n(CC(=O)Nc3cccc(F)c3)nc12 (stereo not drawn)	i
CCCn1c(=O)c2ccc(Cl)cc2n2c(=O)n(CC(=O)Nc3ccc(OC)cc3)nc12	i
Cc1ccc(S(=O)(=O)c2nnn3c2nc(NCCC(C)C)c2ccccc23)cc1C	i
O=C(CCc1nnc2n(CCc3ccccc3)c(=O)c3ccccc3n12)NCCCN1CCOCC1	i
Cc1nc(CCNC(=O)c2cnc(-c3cccnc3)nc2)cc(=O)[nH]1	i
COc1ccc(-c2cc3n(n2)CC(C)(C(=O)NCc2ccccc2)N(Cc2ccccc2)C3=O)cc1 (stereo not drawn)	i
COc1ccc(OC)c(CCN2C(=O)c3cc4ccccc4n3CC2(C)C(=O)NCc2ccccc2OC)c1 (stereo not drawn)	i
C=CC(=O)N1CCN(C(=O)CNc2cc(-c3ccccc3Cl)c(Cl)cc2OC)CC1	i
CC(C)OCCCNC(=O)CCc1nnc2n(CCc3ccccc3)c(=O)c3ccccc3n12	i
CC1=CC(=O)C2C(C)(C)CCC[C@]2(C)[C@H]1CO (stereo partly drawn)	i
O=C(/C=C/c1ccc(O)cc1)OCC1=CC2OC(=O)C3=CO[C@@H](O[C@@H]4O[C@H](CO)[C@@H](O)[C@H](O)[C@H]4O)[C@H]1[C@@H]32 (stereo partly drawn)	i
CC(C)CNC(=O)c1ccc2c(=O)n(C(C)C)c3nn(CC(=O)Nc4ccccc4Cl)c(=O)n3c2c1	i
CNC(=O)c1cc(C2CC2)nc2c1c(C1CCCN1C(=O)c1ccc(C(F)(F)F)cc1)nn2C (stereo not drawn)	i
O=C1c2ccccc2C(=O)c2cc(S(=O)(=O)N(CCO)CCO)ccc21	+
COC(=O)c1cccc(Nc2ncnc3ccc(C)cc23)c1	i
CC(C)n1c(=O)c2ccc(C(=O)NC3CCCCC3)cc2n2c(=O)n(Cc3c(F)cccc3Cl)nc12	i
SMILES	Methyltransferases
COc1cc(C(=O)OC[C@@]2(O)CO[C@@H](O[C@H]3[C@H](Oc4ccc(C(=O)O)cc4OC)O[C@H](CO)[C@@H](O)[C@@H]3O)[C@@H]2O)ccc1O	i
CCc1cccc(N2C(=O)c3c(NC(C)=O)c4cc(F)ccc4n3CC2(C)C(=O)NC2CCCC2)c1 (stereo not drawn)	i
CCCN1C(=O)c2c(C(=O)NCCc3ccc(C)cc3)ncn2CC1(C)C(=O)NCc1ccc(F)cc1 (stereo not drawn)	i
O=C(CCc1nnc2n(Cc3ccccc3Cl)c(=O)c3ccccc3n12)NCCN1CCOCC1	i
COC(=O)C1=COC(OC2OC(CO)C(O)C(O)C2O)C2C1CC(OC(=O)C(O)CC(=O)O)C2C (stereo not drawn)	+
O=C(O)/C=C/c1ccc(-c2ccc(O)c(C34CC5CC(CC(C5)C3)C4)c2)cc1	+
C[C@]1(CO)CCC[C@]2(C)C3=C(CCC12)COC3 (stereo partly drawn)	i
CC(=O)Nc1ccc(CN2CC3(Cc4ccccc4NC3=O)C2)cc1	i
CCCn1c(=O)c2ccc(C(=O)NC(C)CC)cc2n2c(SCC(=O)c3ccc(F)cc3)nnc12 (stereo not drawn)	i
CCOCCCNC(=O)CCc1nnc2n(Cc3ccccc3)c(=O)c3ccccc3n12	i
CC(C)CNC(=O)c1ccc2c(=O)n(Cc3ccccc3)c3nn(CC(=O)NC(C)(C)C)c(=O)n3c2c1	i
CCc1c(-c2ccccc2)c(-c2ccccc2)nn1-c1ccccc1-c1cccc(OCC(=O)O)c1	+
CCc1cc(Nc2nccc(-c3c(-c4ccc(OC)c(C(=O)Nc5c(F)cccc5F)c4)nc4ccccn34)n2)c(OC)cc1N1CCC(N2CCN(S(C)(=O)=O)CC2)CC1	+
CCCCCc1ccc(/C=C/C(=O)Nc2cc(Cl)ccc2C(=O)O)cc1	+
C[C@@]1(C2CCCC2)Cc2cc(OCC(=O)O)c(Cl)c(Cl)c2C1=O	+
c1ccc(Nc2cc3c(cn2)NCCN(Cc2ccccn2)C3)cc1	i
